Among the data in PubChem BioAssay (EPA / NIEHS) are outcome and AC50 values, retold here.

Calls of active or inactive are those of the source. How the source made its calls: active means hit-call score of the fitted dose curve at least 0.9, where 1 is the maximum; inactive means score below 0.9.

Holding throughout (settings): mRNA level, 48 h; actives raise or lower the signal
Read-out in assay [1]: Cytochrome P450 7A1 (Homo sapiens) (UniProt P22680)
In words: LTEA_HepaRG_CYP7A1: Life Technologies and Expression Analysis (LTEA) Assay for Cytochrome P450 7A1 (CYP7A1) using HepaRG (AID 2283496). In short, it runs like this: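 Using 0.5% DMSO as vehicle and baseline, chemicals were tested in duplicate over an 8-point range from 100 uM on HepaRG cells for 48 h; qRT-PCR signals were normalised to ACTB, GAPDH and POLR2A.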

Read-out in assay [2]: Glutathione S-Transferase (GSTA2), GSTA2 (gene 2939)
In words: LTEA_HepaRG_GSTA2: Life Technologies and Expression Analysis (LTEA) Assay for Glutathione S-Transferase (GSTA2) using HepaRG (AID 2283497). The method, boiled down:
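qRT-PCR readout of GSTA2 transcript, normalized to three housekeeping genes, fitted bidirectionally against 0.5% DMSO baseline. Differentiated HepaRG cells received compound for 48 h at 8 concentrations (top 100 uM, half-log steps).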

Read-out in assay [3]: growth arrest and DNA damage 45 (GADD45G), GADD45G (gene 10912)
In words: LTEA_HepaRG_GADD45G: Life Technologies and Expression Analysis (LTEA) Assay for growth arrest and DNA damage 45 (GADD45G) using HepaRG (AID 2283499). In short, it runs like this:
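Differentiated human HepaRG cells, 48 h post-plating, exposed 48 h in serum-free induction medium to 8 half-log concentrations (top 100 uM, 0.5% DMSO) in duplicate. GADD45G mRNA measured by Fluidigm TaqMan qRT-PCR, normalized to ACTB, GAPDH, POLR2A; bidirectional fit versus DMSO.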

Read-out in assay [4]: Glutamate-cysteine ligase regulatory (GCLM), GCLM (gene 2730)
In words: LTEA_HepaRG_GCLM: Life Technologies and Expression Analysis (LTEA) Assay for Glutamate-cysteine ligase regulatory (GCLM) using HepaRG (AID 2283500). In short, it runs like this:
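HepaRG, 48 h dosing, 100 uM top, half-log x8, 0.5% DMSO vehicle. Readout: GCLM mRNA by TaqMan qRT-PCR, housekeeping-normalized (ACTB/GAPDH/POLR2A). Curves fit bidirectionally vs DMSO baseline.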

Read-out in assay [5]: Glutathione S-transferase M3 (GSTM3), GSTM3 (gene 2947)
The assay is described as follows: LTEA_HepaRG_GSTM3: Life Technologies and Expression Analysis (LTEA) Assay for Glutathione S-transferase M3 (GSTM3) using HepaRG (AID 2283501). In short, it runs like this: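 Differentiated human HepaRG cells were exposed in duplicate for 48 h in serum-free induction medium, 8 points from 100 uM top in half-log steps, 0.5% DMSO. GSTM3 mRNA was measured by TaqMan qRT-PCR, normalized to ACTB, GAPDH and POLR2A; bidirectional fit versus DMSO.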

Read-out in assay [6]: Heat shock 70 kDa protein 1 (HSPA1A), gene 3303
The assay is described as follows: LTEA_HepaRG_HSPA1A: Life Technologies and Expression Analysis (LTEA) Assay for Heat shock 70 kDa protein 1 (HSPA1A) using HepaRG (AID 2283502). In short, it runs like this: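 HepaRG, 48 h exposure, 8-pt half-log CRC from 100 uM in 0.5% DMSO, duplicates. Readout: TaqMan qRT-PCR of HSPA1A mRNA, housekeeping-normalized (ACTB/GAPDH/POLR2A). Bidirectional fit vs 0.5% DMSO baseline.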

Read-out in assay [7]: Hypoxia-inducible factor 1-alpha (Homo sapiens) (UniProt Q16665)
In words: LTEA_HepaRG_HIF1A: Life Technologies and Expression Analysis (LTEA) Assay for Hypoxia-inducible factor 1 (HIF1A) Trancription factor using HepaRG (AID 2283503). In short, it runs like this:
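Gain- or loss-of-signal HIF1A mRNA changes are fitted against a DMSO baseline. HepaRG cultures receive eight concentrations, highest 100 uM, for 48 h in serum-free induction medium with 0.5% DMSO.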

Read-out in assay [8]: 3-Hydroxy-3-Methylglutaryl-CoA Synthase 2 (HMGCS2), HMGCS2 (gene 3158)
In words: LTEA_HepaRG_HMGCS2: Life Technologies and Expression Analysis (LTEA) Assay for 3-Hydroxy-3-Methylglutaryl-CoA Synthase 2 (HMGCS2) using HepaRG (AID 2283504). In short, it runs like this: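 Human HepaRG cells in serum-free induction medium were exposed in duplicate for 48 h to 8-point half-log series from 100 uM top in 0.5% DMSO. HMGCS2 mRNA measured by TaqMan qRT-PCR, normalised to ACTB, GAPDH, POLR2A; bidirectional fit versus DMSO.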

Read-out in another assay: HGF (gene 3082)
The assay is described as follows: LTEA_HepaRG_HGF: Life Technologies and Expression Analysis (LTEA) Assay for Hepatocyte Growth Facto (HGF) using HepaRG (AID 2283505). The method, boiled down: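 Differentiated HepaRG cells in serum-free induction medium exposed 48 h in duplicate, 8 half-log concentrations from 100 uM in 0.5% DMSO. HGF mRNA by qRT-PCR, normalised to ACTB, GAPDH, POLR2A; bidirectional fitting.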

Read-out in assay [9]: Insulin Like Growth Factor 1 (IGF1), IGF1 (gene 3479)
In words: LTEA_HepaRG_IGF1: Life Technologies and Expression Analysis (LTEA) Assay for Insulin Like Growth Factor 1 (IGF1) using HepaRG (AID 2283506). In short, it runs like this: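 qRT-PCR readout of IGF1 mRNA, normalized to three housekeeping genes, after 48 h chemical exposure of HepaRG cells. Concentrations: 8-point half-log series, top 100 uM, 0.5% DMSO vehicle. Gain or loss fitted against DMSO baseline.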

Read-out in assay [10]: Intercellular Adhesion Molecule 1 (ICAM1), ICAM1 (gene 3383)
The assay is described as follows: LTEA_HepaRG_ICAM1: Life Technologies and Expression Analysis (LTEA) Assay for Intercellular Adhesion Molecule 1 (ICAM1) using HepaRG (AID 2283507). In short, it runs like this: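 Differentiated human HepaRG cells in serum-free induction medium exposed 48 h in duplicate to 8 half-log concentrations (top 100 uM, 0.5% DMSO). ICAM1 mRNA quantified by TaqMan qRT-PCR, normalized to ACTB, GAPDH and POLR2A; bidirectional fitting versus DMSO.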

Read-out in assay [11]: Insulin-like growth factor-binding protein 1 (IGFBP1), IGFBP1 (gene 3484)
The assay is described as follows: LTEA_HepaRG_IGFBP1: Life Technologies and Expression Analysis (LTEA) Assay for Insulin-like growth factor-binding protein 1 (IGFBP1) using HepaRG (AID 2283508). The method, boiled down:
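HepaRG cells, plated 48 h then switched to serum-free induction medium, exposed in duplicate for 48 h to 8-point half-log series from 100 uM in 0.5% DMSO. mRNA measured by qRT-PCR, normalized to ACTB/GAPDH/POLR2A; bidirectional fit versus DMSO.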

Read-out in assay [12]: Interleukin 6 (IL6), IL6 (gene 3569)
In words: LTEA_HepaRG_IL6: Life Technologies and Expression Analysis (LTEA) Assay for Interleukin 6 (IL6) using HepaRG (AID 2283509). In short, it runs like this: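 qRT-PCR read-out of IL6 transcript, normalized to three housekeeping genes, after 48 h chemical exposure of HepaRG cells; 8-point half-log series, top 100 uM, 0.5% DMSO vehicle. Bidirectional curve fitting against DMSO baseline.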

Read-out in assay [13]: Interleukin 6 Receptor (IL6R), IL6R (gene 3570)
The assay is described as follows: LTEA_HepaRG_IL6R: Life Technologies and Expression Analysis (LTEA) Assay for Interleukin 6 Receptor (IL6R) using HepaRG (AID 2283510). The method, boiled down: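 HepaRG, 48 h exposure, 8-pt half-log series, top 100 uM, 0.5% DMSO vehicle, duplicates. Read-out: TaqMan qRT-PCR of IL6R transcript, housekeeping-gene normalized. Gain or loss fitted relative to DMSO baseline.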

Read-out in assay [14]: Potassium channel subfamily K member 1 (KCNK1), KCNK1 (gene 3775)
The assay is described as follows: LTEA_HepaRG_KCNK1: Life Technologies and Expression Analysis (LTEA) Assay for Potassium channel subfamily K member 1 (KCNK1) using HepaRG (AID 2283511). In short, it runs like this: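 HepaRG, 48 h exposure, 8-pt half-log series top 100 uM, 0.5% DMSO vehicle, duplicates. Readout: KCNK1 transcript by qRT-PCR (Fluidigm array), housekeeping-normalized; bidirectional curve fit relative to DMSO baseline.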

Read-out in assay [15]: Keratin 19 (KRT19), KRT19 (gene 3880)
In words: LTEA_HepaRG_KRT19: Life Technologies and Expression Analysis (LTEA) Assay for Keratin 19 (KRT19) using HepaRG (AID 2283512). The method, boiled down:
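Differentiated HepaRG cells in serum-free induction medium, exposed 48 h in duplicate to 8 half-log concentrations up to 100 uM in 0.5% DMSO. KRT19 mRNA by qRT-PCR, normalized to ACTB, GAPDH, POLR2A; bidirectional fit vs DMSO.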

Read-out in assay [16]: JUN Transcription Factor, JUN (gene 3725)
The assay is described as follows: LTEA_HepaRG_JUN: Life Technologies and Expression Analysis (LTEA) Assay for JUN Transcription Factor using HepaRG (AID 2283513). The method, boiled down:
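HepaRG, 48 h exposure, 8-pt half-log series top 100 uM, 0.5% DMSO, duplicate. JUN mRNA by qRT-PCR (Fluidigm), housekeeping-normalized (ACTB/GAPDH/POLR2A); bidirectional curve fit vs DMSO baseline.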

Read-out in assay [17]: Lipoprotein lipase (LPL), LPL (gene 4023)
In words: LTEA_HepaRG_LPL: Life Technologies and Expression Analysis (LTEA) Assay for Lipoprotein lipase (LPL) using HepaRG (AID 2283515). In short, it runs like this:
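HepaRG, 48 h exposure, 8-pt half-log dilutions from 100 uM, 0.5% DMSO vehicle, duplicates; qRT-PCR (Fluidigm array) of LPL mRNA vs housekeeping genes; bidirectional curve fit relative to DMSO baseline.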

Read-out in assay [18]: Lipase C (LIPC), LIPC (gene 3990)
In words: LTEA_HepaRG_LIPC: Life Technologies and Expression Analysis (LTEA) Assay for Lipase C (LIPC) using HepaRG (AID 2283514). In short, it runs like this:
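HepaRG, 48 h exposure, 8-pt half-log series from 100 uM in 0.5% DMSO, duplicates. Readout: LIPC mRNA by Fluidigm qRT-PCR, housekeeping-normalized (ACTB/GAPDH/POLR2A). Gain or loss fitted bidirectionally against DMSO baseline.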

Hypoxia-inducible factor 1-alpha (Homo sapiens), sequence (Q16665 whole entry, looked up): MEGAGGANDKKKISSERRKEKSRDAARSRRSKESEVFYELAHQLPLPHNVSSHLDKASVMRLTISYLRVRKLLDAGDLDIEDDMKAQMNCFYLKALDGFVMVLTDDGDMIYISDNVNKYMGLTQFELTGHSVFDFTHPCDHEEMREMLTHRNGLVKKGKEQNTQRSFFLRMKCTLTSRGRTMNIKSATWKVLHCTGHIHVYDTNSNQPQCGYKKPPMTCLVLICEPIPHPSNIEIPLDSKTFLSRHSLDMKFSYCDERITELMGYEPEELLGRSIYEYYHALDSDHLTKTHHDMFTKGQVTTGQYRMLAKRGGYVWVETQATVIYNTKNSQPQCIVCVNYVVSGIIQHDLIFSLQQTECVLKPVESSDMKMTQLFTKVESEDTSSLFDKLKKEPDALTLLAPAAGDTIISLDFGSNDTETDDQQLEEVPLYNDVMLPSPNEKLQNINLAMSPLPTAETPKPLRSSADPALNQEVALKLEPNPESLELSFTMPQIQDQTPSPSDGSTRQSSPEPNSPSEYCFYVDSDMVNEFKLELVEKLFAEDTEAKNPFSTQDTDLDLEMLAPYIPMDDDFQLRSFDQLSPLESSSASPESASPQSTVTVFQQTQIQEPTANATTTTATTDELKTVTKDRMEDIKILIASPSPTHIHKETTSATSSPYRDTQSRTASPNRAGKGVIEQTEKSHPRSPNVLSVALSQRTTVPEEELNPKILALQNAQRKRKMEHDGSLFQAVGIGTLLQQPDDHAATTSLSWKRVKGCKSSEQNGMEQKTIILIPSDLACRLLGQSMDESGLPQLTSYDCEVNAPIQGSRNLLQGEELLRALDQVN

As for `CNC(=O)ON=C(C)SC`, the compound was called inactive in assay [1], in assay [2], in assay [3], in assay [4], in assay [5] and in assay [6]. The call (in assay [7]; in [8]; with HGF (gene 3082); in assay [9]; in [10]; in assay [11]) was inactive. In addition, the compound was called inactive in [12], in assay [13], in [14], in assay [15], in [16] and in [17].

Take `CCCSP(=O)(OCC)SCCC`: the AC50 is 22.1 µM (active) in [1] and 27.7 µM (active) in assay [9]. In addition, the call in assay [2], in assay [3], in [4], in assay [6], in assay [7] and in [8] was inactive. Moreover, the outcome (with HGF (gene 3082); in assay [10]; in assay [11]; in assay [12]; in [13]; in assay [14]) was inactive. Moreover, the outcome in [15], in assay [16], in assay [18] and in assay [17] was inactive.

For the compound `O=[N+]([O-])c1cc(C(F)(F)F)c(Cl)c([N+](=O)[O-])c1Nc1ncc(C(F)(F)F)cc1Cl`, the concentration at half-maximal activity (AC50) was 23 µM (active) in assay [1]; 24.9 µM (active) in [2]; 31.9 µM (active) in [7]; 36.5 µM (active) in assay [8]; 79.4 µM (active) in [9]; 42.6 µM (active) in [11]. In addition, the half-maximal activity concentration (AC50) in assay [12] is 73.9 µM (active); in assay [13], 50 µM (active); in [15], 26.2 µM (active); in assay [17], 74.1 µM (active). Besides, the result (in assay [3]; in assay [4]; in assay [5]; in assay [6]; with HGF (gene 3082); in [10]) was inactive. Moreover, the outcome in assay [14] and in assay [16] was inactive.
